Experiment [1] concerns the target Regulator of G-protein signaling 16 (Homo sapiens) (UniProt O15492). As to the kind of experiment: small molecules altering RGS protein interactions with GNAO1 – biochemical, multiplexed beads, flow cytometry, RGS4/7/8/16/19, primary screen (AID 1504; call rule not given here;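 also: fluorescently labeled Galpha-o bound to GDP with aluminium fluoride binding biotinylated RGS beads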). To be noted: multiplexed bead flow cytometry, measured here: RGS16 interaction, at 10 µM.
For experiment [2], the target named is Regulator of G-protein signaling 4 (Homo sapiens) + Guanine nucleotide-binding protein G(o) subunit alpha (Homo sapiens) (UniProt P49798+P09471). Described as above. To be noted: multiplexed bead flow cytometry, at 10 µM.
Experiment [3] concerns the target Regulator of G-protein signaling 7 (Homo sapiens) (UniProt P49802). Described as above. To be noted: multiplexed bead flow cytometry, measured here: RGS7 interaction, at 10 µM. (In general: Flow cytometry measures light scatter and fluorescence of single cells or particles in a stream.)
The target in experiment [4] is Regulator of G-protein signaling 8 (Homo sapiens) (UniProt P57771). The description is as above. To be noted: multiplexed bead flow cytometry, measured here: RGS8 interaction, at 10 µM.
The nature of experiment [5]: interference with biotin-avidin bead interaction – biochemical, flow cytometry, bead-based, counter-screen for RGS protein interaction modulators (AID 1783;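 active = inhibition above 50%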;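 also: median green fluorescence of gated singlet beads compared with DMSO control wells; 0% = DMSO wells and 100% = complete loss of bead fluorescence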). To be noted: streptavidin beads, fluorescein-biotin binding, at 10 µM, stronger effect = higher value.
For experiment [6], the target named is Guanine nucleotide-binding protein G(o) subunit alpha (Homo sapiens) (UniProt P09471). As to the kind of experiment: retest of RGS8-Galphao interaction hits – biochemical, multiplexed bead flow cytometry, single concentration, confirmation (AID 1836; in the data active = binding response below about 72% or above about 130%; inactive = in between;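 also: Galphao activated as GDP AlF4 complex before binding bead RGS8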). To be noted: bead-based flow cytometry RGS8-Galphao binding, fluorescence; at 10 µM; actives lie on both sides.

For experiment [7] the target is unchanged. Kind of experiment: retest of RGS7-Galphao interaction hits – biochemical, multiplexed bead flow cytometry, single concentration, confirmation (AID 1837; in the data active = response below about 75% or above about 130%; inactive = in between;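 also: fluorescent Galphao activated with GDP and aluminum fluoride binding bead-coupled RGS7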). The settings on record: bead-based flow cytometry RGS7-Galphao binding; at 10 µM; actives lie on both sides.
For experiment [8], the target named is Regulator of G-protein signaling 16 (Homo sapiens) + Guanine nucleotide-binding protein G(o) subunit alpha (Homo sapiens) (UniProt O15492+P09471). As to the kind of experiment: RGS16 and Galphao interaction regulators – biochemical, single concentration, multiplexed bead flow cytometry, confirmation (AID 1838; in the data active = response below about 74% or above about 130%; inactive = in between;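 also: Galphao activated as the GDP aluminium fluoride complex binding bead-coupled RGS16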). The settings on record: bead-based flow cytometry, at 10 µM, actives lie on both sides.

For experiment [9], the target named is Guanine nucleotide-binding protein G(o) subunit alpha (Homo sapiens) (UniProt P09471). Kind of experiment: RGS4 and Galphao interaction regulators – biochemical, single concentration, multiplexed bead flow cytometry, confirmation (AID 1840; in the data active = binding response below about 74% or above about 130%; inactive = in between). To be noted: at 10 µM, actives lie on both sides.
The target of experiment [10] is Guanine nucleotide-binding protein G(o) subunit alpha (Homo sapiens) + Regulator of G-protein signaling 19 (Homo sapiens) (UniProt P09471+P49795). As to the kind of experiment: RGS19 interaction with Gαo, hit retest – biochemical, single point, multiplexed bead flow cytometry, confirmation (AID 1841; in the data active = response below about 50% or above about 160%; inactive = in between;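 also: 100% = no compound control and 0% = blank background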). To be noted: bead-based flow cytometry RGS19-Galphao binding; at 10 µM; actives lie on both sides.

The target of experiment [11] is Cell division control protein 42 homolog (Homo sapiens) (UniProt P60953). Kind of experiment: inhibition of fluorescent GTP binding to constitutively active Cdc42 – biochemical, multiplex bead flow cytometry, Bodipy-FL-GTP, dose response (AID 1333;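 active = fitted half-maximal concentration within the tested dose range, moderate curve steepness, a statistically real signal drop, and little compound fluorescence or tag-binding interference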). To be noted: bead-based flow cytometry; series mostly up to 100 µM.
Experiment [12] shares this target. Kind of experiment: inhibition of fluorescent GTP binding to wildtype Cdc42 – biochemical, multiplex bead flow cytometry, Bodipy-FL-GTP, dose response (AID 1334). The settings on record: bead-based flow cytometry, Bodipy-FL-GTP binding to GST-Cdc42; at 100 µM (top of the series).
Experiment [13] deals with Ras-related protein Rab-7a (dog), GTP binding. Kind of experiment: blockers of fluorescent GTP binding to Rab7 – biochemical, wildtype, multiplex bead flow cytometry, dose response (AID 1336; call rule not given here). The settings on record: bead-based flow cytometry; series mostly up to 100 µM.
The target of experiment [14] is Ras-related C3 botulinum toxin substrate 1 (Homo sapiens) (UniProt P63000). As to the kind of experiment: inhibition of wildtype Rac1 nucleotide loading – biochemical, multiplex bead flow cytometry, dose response (AID 1340;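 active = dose curve with midpoint inside tested range, moderate steepness, plateau gap beyond fit error, low compound glow and bead-link interference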). To be noted: GST-Rac1 beads, Bodipy-FL-GTP binding; at 100 µM (top of the series).
Experiment [15] concerns the target GTPase HRas (Homo sapiens) (UniProt P01112). As to the kind of experiment: blockade of GTP loading onto mutant Ras – biochemical, activated mutant, multiplex bead flow cytometry, dose response (AID 1341;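 active = dose-response curve with midpoint inside the tested range, moderate steepness, significant amplitude and little compound fluorescence or bead-attachment interference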;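 also: GST-tagged constitutively activated Ras mutant immobilized on beads and multiplexed with other GTPases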). To be noted: bead-based flow cytometry, Bodipy-FL-GTP binding; series mostly up to 100 µM.
Experiment [16] can be described thus: hit retest on RPL19A-GFP reporter strain – cell-based, S. cerevisiae, flow cytometry, cherry picks, mother/daughter gates, confirmation (AID 2270;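 active = GFP response below 50% of the DMSO control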). To be noted: 3 h, at 10 µM, stronger effect = lower value, 100 = same GFP as DMSO wells.
Experiment [17] in a line: yeast TOR pathway reporter LAP4-GFP change – cell-based, cherry picks, flow cytometry, mother/daughter gates, confirmation (AID 2271;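 active = GFP response above 150% of the DMSO control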;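 also: ratio of sample to DMSO plate mean so 100% equals DMSO level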). The settings on record: S. cerevisiae LAP4-GFP strain, 3 h, at 10 µM, stronger effect = higher value.
A short description of experiment [18]: TOR pathway reporter MEP2-GFP, retest of hits – S. cerevisiae, flow cytometry GFP, cherry picks, confirmation (AID 2272;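 active = GFP response above 150% of the DMSO control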;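 also: ratio of well signal to plate DMSO mean so 100% equals DMSO level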). The settings on record: S. cerevisiae MEP2-GFP strain, 3 h, at 10 µM, stronger effect = higher value.
Experiment [19] can be described thus: yeast AGP1-GFP fluorescence change, single-dose – cell-based, flow cytometry, S. cerevisiae, cherry picks, confirmation (AID 2273;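 active = GFP response above 150% of the DMSO level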;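 also: median GFP channel fluorescence over the whole cell population gate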). To be noted: S. cerevisiae AGP1-GFP strain, 3 h, at 10 µM.
A short description of experiment [20]: TOR pathway CIT2 reporter hit retest – S. cerevisiae, GFP fusion, cherry picks, mother/daughter gates, confirmation (AID 2274;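 active = GFP response above 150% of the DMSO level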). To be noted: S. cerevisiae CIT2-GFP strain, flow cytometry, 3 h, at 10 µM, stronger effect = higher value.
Setting [21] is: measured here: daughter cell gate.
[22] abbreviates: measured here: mother cell gate.
Setting [23] is: measured here: daughter cell gate response.
The mark [24] stands for this setting: measured here: mother cell gate response.

SMILES strings stand for the structures. For some assays here: Results with a measured potency or affinity are listed apart. Some of the results follow. Activity calls are given as the source filed them.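 The calls were made as follows, unless noted: active = fitted half-maximal concentration within the tested range, moderate curve steepness, significant signal drop, and little compound fluorescence or bead-linkage interference; inactive = the rest.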

Chain of Guanine nucleotide-binding protein G(o) subunit alpha (Homo sapiens) (P09471 whole entry, looked up): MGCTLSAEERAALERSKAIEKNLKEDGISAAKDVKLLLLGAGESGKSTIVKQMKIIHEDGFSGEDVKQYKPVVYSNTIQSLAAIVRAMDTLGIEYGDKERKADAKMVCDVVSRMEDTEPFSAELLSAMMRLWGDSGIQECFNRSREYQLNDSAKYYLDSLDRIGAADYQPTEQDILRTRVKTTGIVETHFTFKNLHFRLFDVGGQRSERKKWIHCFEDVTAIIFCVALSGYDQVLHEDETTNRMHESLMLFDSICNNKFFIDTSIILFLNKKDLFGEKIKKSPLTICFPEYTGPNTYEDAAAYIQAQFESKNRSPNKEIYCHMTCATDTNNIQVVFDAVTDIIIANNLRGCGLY
Chain of Cell division control protein 42 homolog (Homo sapiens) (P60953 whole entry, looked up): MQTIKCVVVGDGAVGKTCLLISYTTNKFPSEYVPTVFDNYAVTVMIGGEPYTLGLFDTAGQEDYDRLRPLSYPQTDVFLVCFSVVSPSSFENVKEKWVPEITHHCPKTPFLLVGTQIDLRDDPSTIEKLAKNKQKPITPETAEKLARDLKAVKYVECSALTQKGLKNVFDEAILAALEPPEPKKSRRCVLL
Chain of Regulator of G-protein signaling 16 (Homo sapiens) + Guanine nucleotide-binding protein G(o) subunit alpha (Homo sapiens) (O15492 whole entry, looked up): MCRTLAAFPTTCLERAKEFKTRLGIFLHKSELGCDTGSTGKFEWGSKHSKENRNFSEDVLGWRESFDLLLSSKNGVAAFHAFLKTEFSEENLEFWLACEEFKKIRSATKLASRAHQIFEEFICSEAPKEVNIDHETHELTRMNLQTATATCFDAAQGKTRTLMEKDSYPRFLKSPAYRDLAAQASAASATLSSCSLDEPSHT
Chain of Regulator of G-protein signaling 16 (Homo sapiens) + Guanine nucleotide-binding protein G(o) subunit alpha (Homo sapiens) (P09471 whole entry, looked up): as the sequence (P09471 whole entry, looked up) above
Chain of Guanine nucleotide-binding protein G(o) subunit alpha (Homo sapiens) + Regulator of G-protein signaling 19 (Homo sapiens) (P09471 whole entry, looked up): as above
Chain of Guanine nucleotide-binding protein G(o) subunit alpha (Homo sapiens) + Regulator of G-protein signaling 19 (Homo sapiens) (P49795 whole entry, looked up): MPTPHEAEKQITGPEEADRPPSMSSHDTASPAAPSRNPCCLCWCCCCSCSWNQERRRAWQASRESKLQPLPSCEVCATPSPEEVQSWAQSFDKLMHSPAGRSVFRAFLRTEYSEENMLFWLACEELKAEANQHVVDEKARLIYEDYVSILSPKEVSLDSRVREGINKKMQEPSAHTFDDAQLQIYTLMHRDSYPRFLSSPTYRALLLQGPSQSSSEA
Chain of Regulator of G-protein signaling 4 (Homo sapiens) + Guanine nucleotide-binding protein G(o) subunit alpha (Homo sapiens) (P09471 whole entry, looked up): as the sequence (P09471 whole entry, looked up) above
Chain of Regulator of G-protein signaling 4 (Homo sapiens) + Guanine nucleotide-binding protein G(o) subunit alpha (Homo sapiens) (P49798 whole entry, looked up): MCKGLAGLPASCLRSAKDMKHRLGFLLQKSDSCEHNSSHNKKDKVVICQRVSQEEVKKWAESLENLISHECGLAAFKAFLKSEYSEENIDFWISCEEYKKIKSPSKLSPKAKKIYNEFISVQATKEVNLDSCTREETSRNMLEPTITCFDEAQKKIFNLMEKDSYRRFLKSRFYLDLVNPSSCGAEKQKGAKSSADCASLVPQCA

As a reminder, the inhibition is the share of the control response that was lost under treatment. On to `CC(C)N(CC#CCC1(O)c2ccccc2-c2ccccc21)C(C)C`, for which the RGS16–Galpha-o binding response in experiment [1] worked out at 180%. For the same compound, the RGS4–Galpha-o binding response in experiment [2] was 106% (active). Also, the RGS7–Galpha-o binding response in experiment [3] was 107%. This compound registered an RGS8–Galpha-o binding response in [4] of 122%. For the same compound, in experiment [5], the inhibition is 0.7% (inactive). Further, the values for the binding response (% of control) in experiment [6] and in [9] were 98.5% (inactive) and 99.5% (inactive), respectively. Also, the response (percent of control binding) in experiment [7] is 99.5% (inactive); in experiment [10] it was 110% (inactive). Moreover, the response (% of control binding) in experiment [8] is 101% (inactive).
As to `CN(C)c1ccc(/C=C/C=C2/C(=O)NC(=O)N(c3ccccc3)C2=O)cc1`, the outcome in experiment [11], in experiment [13] and in [15] was inactive. In experiment [12], the fluorescence, percent of control (lower = inhibition) came out at 23.6%. In experiment [14], the GTP binding signal, raw median fluorescence (lower = inhibition) (MCF (arbitrary fluorescence units)) stood at 155.
For `Cc1ccc(-n2c(O)c(/C=N/c3ncc(Br)cc3Br)c(=O)[nH]c2=O)cc1`, the compound was called inactive in [11], in experiment [13] and in [15]. Besides, in experiment [12], the fluorescence, percent of control (lower = inhibition) amounted to 49.1%. The compound also yielded a GTP binding signal, raw median fluorescence (lower = inhibition) (MCF (arbitrary fluorescence units)) in [14] of 59.9.
`Cc1sc(-n2c(C)cc(C=C3C(=O)NC(=O)NC3=O)c2C)c(C#N)c1C`: the call in [11] and in experiment [15] was inactive. In experiment [12], this compound showed a fluorescence, percent of control (lower = inhibition) of 27.5%. In experiment [14], the GTP binding signal, raw median fluorescence (lower = inhibition) (MCF (arbitrary fluorescence units)) came to 199.
Take `C[C@]12CC[C@@H](O)C[C@@H]1CC[C@@H]1[C@@H]2CC[C@]2(C)[C@@H](O)CC[C@@H]12`: the GFP response vs DMSO was 92.2% (inactive) in experiment [16], 87.3% in experiment [16] (setting [21]), 94.1% in experiment [16] (setting [22]) and 89.9% (inactive) in [18]. The GFP response relative to DMSO in [17] is 112% (inactive); in [17] (setting [23]) it was 107%; in [17] (setting [24]), 119%. For the same compound, the GFP response, % of DMSO in experiment [19] is 90% (inactive); in experiment [20] it was 85.5% (inactive); in experiment [20] (setting [21]), 86.2%; in experiment [20] (setting [22]), 87.8%.
For the compound `C#C[C@]1(O)CC[C@H]2[C@@H]3CCC4=CC(=O)CC[C@]4(C)[C@H]3CC[C@@]21C`, the GFP response vs DMSO is 97% (inactive) in experiment [16], 95.9% in experiment [16] (setting [21]), 95.6% in [16] (setting [22]) and 107% (inactive) in experiment [18]. In addition, the GFP response relative to DMSO in [17] was 103% (inactive); in experiment [17] (setting [23]) it was 102%; in experiment [17] (setting [24]) it was 101%. In addition, the GFP response, % of DMSO in experiment [19] is 95.4% (inactive); in experiment [20], 95.5% (inactive); in experiment [20] (setting [21]), 97.2%; in experiment [20] (setting [22]), 92.6%.
Take `Cc1ccccc1OCCCn1cc(C(=O)O)c2ccccc21`: the outcome in experiment [11], in experiment [13] and in experiment [15] was inactive. Also, the fluorescence, percent of control (lower = inhibition) in experiment [12] is 68.3%. Also, the GTP binding signal, raw median fluorescence (lower = inhibition) (MCF (arbitrary fluorescence units)) in [14] turned out to be 37.8.
Regarding `O=c1[nH]c(=S)[nH]c(O)c1N=Nc1ccc(S(=O)(=O)N2CCc3ccccc32)cc1`, the result in experiment [11], in [13] and in experiment [15] was inactive. The same compound had a fluorescence, percent of control (lower = inhibition) in [12] of 44.9%. This compound gave a GTP binding signal, raw median fluorescence (lower = inhibition) (MCF (arbitrary fluorescence units)) in experiment [14] of 312.

Source of the values: PubChem BioAssay.
